High-throughput results from PubChem.
MITF TRPM1 HTS = activators of MITF-driven TRPM1 promoter activity in SK-MEL-5 cells; AID 588334; hit rate 0.75% among 300,000; activation, % at 12.5 µM; SK-MEL-5 TRPM1-promoter luciferase, 24 h; % of positive control, neutral wells = 0;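 active means mean activation of at least 80% with every replicate also reaching 80%; inconclusive means mean reaches 80% but some replicate falls short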;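 further: 0% = neutral control wells and 100% = parthenolide positive control wells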
Wnt act = activates Wnt/beta-catenin signaling in a reporter cell assay; hit rate 1.2% among 300,000; activation, % at 9.35 µM; activator, plate reader; in the data active means activation above about 30%, passing the limit was not always enough; inconclusive means no clear call, values can overlap the other calls;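 further: 0% = neutral control wells and 100% = positive control wells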
miR122 inh = inhibitors of miR-122 in Huh7 cells; activation (reporter increase), % at 12.5 µM; hit rate 0.3% among 340,000; Huh7 miR-122 Renilla luciferase sensor, 48 h; neutral wells = 0, positive control = 100;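 active means mean replicate activation score at least 90 and every replicate individually at or above 90; inconclusive means only one of the two criteria met; inactive means neither criterion met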;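 further: higher luciferase means less miR-122 activity so hits act as miR-122 inhibitors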
NSD2 inh = NSD2 (human) methyltransferase inhibition. O96028. NSD2 peptide methylation, AlphaScreen, 120 min. inhibition, % at 12.5 µM. hit rate 0.54% among 310,000. AID 743445
GSIS activator = GLuc luminescence reporter in INS-1E cells, primary screen for activators of glucose-dependent secretion of insulin. INS-1E GLuc reporter insulin secretion, 2-3 h. activation, % at 16.6 µM. hit rate 0.61% among 370,000;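 active means lowest replicate activation of at least 40%, so every replicate reaches that level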;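 further: 0% = median of neutral control wells and 100% = median of IBMX positive control wells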
Dyrk1A ADPGlo = Dyrk1A (rat) kinase inhibition. inhibition, % at 12.5 µM. hit rate 0.43% among 310,000. Q63470. ADP-Glo luminescence, NFATc1 peptide;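 further: plate controls were vehicle with enzyme for no effect and no enzyme for full effect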
Active calls of the source: *; ? = inconclusive; · = no result given; [ ] = remark or other dose. Most compounds without a hit are left out; they make up all but 2.4% or so of the library. Unless noted, no stated cut-off is given here; in the data, active means inhibition above about 50%; inactive means the rest.

SMILES	MITF TRPM1 HTS	Wnt act	miR122 inh	NSD2 inh	GSIS activator	Dyrk1A ADPGlo
O=[N+]([O-])c1cccc(-c2noc(-c3cccs3)n2)c1	49	48*	·	0	·	2
O=C(Nc1ccc2c(c1)OCCO2)C(c1ccncc1)n1c(=O)c(-c2cc3ccccc3[nH]2)nc2ccccc21 (centres undefined)	·	53*	·	·	-35	·
O=C(N[C@H]1C=C[C@H](CC(=O)N2CCOCC2)O[C@@H]1CO)c1ccc2c(c1)OCO2	·	·	·	·	1	·
CCOC(=O)c1ccc2nc(NC(=O)c3ccco3)sc2c1	27	74*	7	13	·	17
O=c1[nH]nc(-c2ccccc2)c2ccccc12	0	1	-11	1	66*	8
CN(C)c1ccc2c(c1)[C@@H]1C[C@@H](CC(=O)NCc3ccncc3)O[C@@H](CO)[C@@H]1O2	·	·	-3[16.7 µM]	·	13	·
CN1C(=O)c2cc(NC(=O)c3cccc(F)c3)ccc2OC[C@@H]2O[C@H](CC(=O)Nc3ccccc3)CC[C@H]21	·	·	-55[16.7 µM]	·	-7	·
CSc1nc(-c2ccc(C)cc2)[nH]c1S(=O)(=O)c1ccccc1	-9	-3	126*	-5	·	·
O=c1[nH][nH]c2c(N=Cc3ccccc3O)ccc(F)c12	-4	·	-3	·	20	58*
COc1ccc(CN(C)C[C@@H]2Oc3ccc(NC(=O)Nc4c(C)noc4C)cc3C(=O)N([C@@H](C)CO)C[C@@H]2C)cc1	·	·	-4[16.7 µM]	·	27	·
O=C(C[C@H]1CC[C@@H](NS(=O)(=O)c2ccc(F)cc2)[C@@H](CO)O1)NC1CCC1	·	·	·	·	17	·
CCCNC(=O)N(C)C[C@@H]1Oc2cc(-c3ccccc3F)ccc2S(=O)(=O)N([C@@H](C)CO)C[C@@H]1C	·	·	·	·	-11	·
COc1cc(C#Cc2ccc3cc(CCO)oc(=O)c3c2)cc(OC)c1	144*	38*	-2	·	·	12
O=C(NC(=S)Nc1cccc([N+](=O)[O-])c1)c1ccccc1	·	32*	-4	0	12	·
CCC(=O)NCCc1nc2cc(NC(=O)c3ccc(Cl)cc3)ccc2n1C	123*	37*	11	-4	-8	8
O=C(Cc1ccccn1)NCC[C@H]1CC[C@H](NC(=O)CN2CCOCC2)[C@@H](CO)O1	·	·	·	·	11	·
O=C(O)c1ccc(/C=N/Nc2cccc(C(F)(F)F)c2)cc1	111*	11	77	2	-19	9
Cc1cc(/C=C(/C#N)c2cccc(F)c2)c(C)n1-c1cccnc1	88*	1	·	·	4	·
COc1ccc(OC)c(NS(=O)(=O)c2cccc3cccnc23)c1	-7	-4	80	-3	21	-2
CC1=C(C#N)c2nc(N)c(C#N)c(C)c2/C1=C\c1ccccc1	·	·	·	-1	·	·
Cc1ccc(Sc2ncccc2O)cc1	20	69*	·	0	-2	8
c1cncc(-c2nc(-c3cccs3)cs2)c1	22	0	2	-3	·	30
C[C@H]1CN([C@@H](C)CO)C(=O)Cc2cc(NS(C)(=O)=O)ccc2O[C@H]1CN(C)C(=O)Nc1ccc(C(F)(F)F)cc1	·	·	8[16.7 µM]	·	-1	·
COc1ccc(OC)c(S(=O)(=O)Nc2ccccc2C(F)(F)F)c1	·	1	116*	0	·	1
Cc1noc(C)c1NC(=O)N(C)C[C@H]1Oc2ncc(C#CC3CCCCC3)cc2C(=O)N([C@@H](C)CO)C[C@H]1C	·	·	-14[16.7 µM]	·	-1	·
SMILES	MITF TRPM1 HTS	Wnt act	miR122 inh	NSD2 inh	GSIS activator	Dyrk1A ADPGlo
C[C@H]1CN([C@@H](C)CO)C(=O)c2cc(N(C)C)ccc2O[C@@H]1CN(C)C(=O)Nc1ccccc1	·	·	·	·	-11	·
COc1ccc(C(=O)Nc2nnc(SCC(=O)NC3CCCC3)s2)c(OC)c1	-12	13	·	1	8	1
COc1nc(-c2ccccc2)ccc1-c1noc(C)n1	·	50*	4	-1	·	-1
CC(C)(C)Nc1nc(Nc2ccc([N+](=O)[O-])cc2)nc(NC(C)(C)C)n1	·	-3	-1	1	19	2
C[C@H](NC(=O)C[C@@H]1CC[C@H](NC(=O)CN2CCOCC2)[C@@H](CO)O1)c1ccccc1	·	·	-10[16.7 µM]	·	-3	·
Clc1ccc2nc(CSc3nnc(-c4c[nH]c5ccccc45)o3)cn2c1	-3	-1	3	1	-15	10
Cc1ccc(/C=C/C(=O)Nc2ncc(C)s2)o1	101*	-1	·	7	-10	1
COc1cccc(NC(=O)N2[C@H](CO)[C@H](c3ccccc3)[C@@H]2CNC(C)C)c1	·	·	-1[16.7 µM]	·	-15	·
COc1ccc(CCN2CC(O)=C(c3nc(C)cs3)C2=N)cc1OC	-3	·	130*	1	·	1
C[C@]12C=CC(=O)C=C1CC[C@@H]1C2=CC[C@]2(C)[C@@H](C(=O)CN3CCN(c4cc(N5CCCC5)nc(N5CCCC5)n4)CC3)CC[C@@H]12	21	-7	-12	·	·	60*
O=C(Oc1ccccc1)c1cc(O)c(O)c(O)c1	·	·	-2	116*	·	·
CC(=O)N1[C@H](CO)[C@H](c2ccc(C3=CCCC3)cc2)C12CN(C(=O)C1CC1)C2	·	·	·	·	3	·
COc1cc(C)nc(NC(=S)N(C)C(=O)c2ccccc2)n1	·	46*	-4	-3	28	·
COCCn1c(C(C)C)nc2oc3ccccc3c(=O)c2c1=O	5	0	-7	-4	·	4
CC(C)C#Cc1ccc([C@@H]2[C@H]3CN(C(=O)NC4CCCCC4)CC(=O)N3[C@H]2CO)cc1	·	·	·	·	-5	·
Cc1ccc(C)c(OCC(=O)Nc2nonc2NC(=O)COc2cc(C)ccc2C)c1	-1	-10	-29	5	129*	6
CC(C)=CCC[C@H](C)C[C@@H]1Cc2[nH]c(=S)[nH]c(=O)c2[C@@H](c2ccc(F)cc2)O1	·	3	·	·	255*	·
COCC(=O)Nc1ccc2c(c1)C(=O)N(C)C[C@H](OC)[C@H](C)CN(C(=O)c1cnccn1)[C@@H](C)CO2	·	·	3[16.7 µM]	·	11	·
CCOC(=O)CSc1nc2cc3c(cc2cc1C#N)OCO3	90*	·	-1	-2	·	-2
Cc1sc2ncnc(SCC(=O)c3cccs3)c2c1C	34	38*	39	-2	·	1
OCC1(CCOc2ccccc2)CCN(Cc2ccccc2C(F)(F)F)CC1	3	41*	5	-2	3	3
CSc1nnnn1-c1ccc(C(=O)O)cc1	-3	·	-2	2	26	-1
C[C@H]1CN([C@@H](C)CO)C(=O)c2cc(NC(=O)C3CCCCC3)ccc2O[C@H]1CN(C)CC1CC1	·	·	-5[16.7 µM]	·	7	·
CCC(=O)N1C[C@@H](C)[C@@H](OC)CN(C)C(=O)c2cc(NC(=O)Nc3ccccc3)ccc2OC[C@@H]1C	·	·	1[16.7 µM]	·	-6	·
CNC(=O)C[C@@H]1CC[C@H]2[C@H](COc3ccc(NC(=O)Nc4c(C)noc4C)cc3C(=O)N2C)O1	·	·	12[16.7 µM]	·	-3	·
C=CC(=O)Nc1cccc(Nc2nc(N[C@H]3CC[C@H](N(C)C)CC3)nc3c2ncn3C(C)C)c1	-90	·	·	·	·	88*
COc1ccc(CO/N=C/c2c(C)[nH]c(=O)[nH]c2=O)cc1	3	·	-4	-2	44*	2
